A selection: hits, their analogues and other compounds. The true share with any hit is near 1.1%.
CaV13 FRET inh = Disruptors of the CACNA1D IQ motif to Ca2+-dependent inactivation inhibitor domain association, primary screening, Förster resonance energy transfer in intact living …. 340,000 compounds, 0.098% hits. inhibition, % at 12.3 µM. AID 743397. HEK cells, CFP/YFP FRET ICDI-IQ, plate reader, 10 min; percent FRET-ratio fall versus neutral wells;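 active = mean replicate inhibition of at least 30% and at least 1% of replicates passing that level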;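 also: 0% = median of the neutral control wells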
VLA-4 inh = inhibition in a human VLA-4 binding assay. P13612. 330,000 compounds, 0.2% hits. VLA-4 expressing cells, ligand binding flow cytometry. inhibition, % (about 7 µM as worked out from the volumes in the protocol). AID 2557; in the data active = inhibition above about 50%
ABCB6 inh MLPCN = inhibitors of human ABC transporter ABCB6 | Q9NP58 | fluorescence ratio to DMSO, % at 10 µM | AID 602162 | 360,000 compounds, 0.19% hits | K562-ABCB6 porphyrin accumulation, flow cytometry, 1 h; stronger effect = lower value;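 active = fluorescence ratio to DMSO below 75%, the collection mean minus 3 SD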;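 also: signal is porphyrin accumulated inside mitochondria; 100% equals median channel fluorescence of DMSO control wells; lower ratio means ABCB6 inhibition with less porphyrin fluorescence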
Target sequence (Q9NP58 whole entry, looked up): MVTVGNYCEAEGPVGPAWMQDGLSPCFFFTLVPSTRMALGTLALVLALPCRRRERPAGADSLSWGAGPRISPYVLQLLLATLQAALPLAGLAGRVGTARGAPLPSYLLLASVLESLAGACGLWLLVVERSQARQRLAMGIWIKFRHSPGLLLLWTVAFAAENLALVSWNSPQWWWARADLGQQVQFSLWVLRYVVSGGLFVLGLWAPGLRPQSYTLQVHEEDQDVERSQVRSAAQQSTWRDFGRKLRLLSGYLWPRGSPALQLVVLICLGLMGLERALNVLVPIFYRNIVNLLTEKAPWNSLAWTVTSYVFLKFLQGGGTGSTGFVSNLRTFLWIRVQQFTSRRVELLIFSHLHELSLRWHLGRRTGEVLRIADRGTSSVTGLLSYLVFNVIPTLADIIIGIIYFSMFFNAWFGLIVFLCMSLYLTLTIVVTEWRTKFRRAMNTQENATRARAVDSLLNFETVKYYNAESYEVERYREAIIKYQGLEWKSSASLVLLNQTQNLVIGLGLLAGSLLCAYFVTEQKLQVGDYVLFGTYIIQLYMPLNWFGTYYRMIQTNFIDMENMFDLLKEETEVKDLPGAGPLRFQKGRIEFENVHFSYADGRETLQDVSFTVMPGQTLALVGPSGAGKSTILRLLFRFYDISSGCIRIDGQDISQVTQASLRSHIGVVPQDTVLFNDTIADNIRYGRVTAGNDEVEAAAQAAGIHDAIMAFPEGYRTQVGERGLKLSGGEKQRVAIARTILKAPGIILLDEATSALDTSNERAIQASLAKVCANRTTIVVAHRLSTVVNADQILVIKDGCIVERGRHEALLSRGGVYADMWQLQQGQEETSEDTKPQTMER
Exocytosis inh = lytic granule exocytosis inhibition. TALL-104 LAMP-1 surface exposure, flow cytometry; cells stimulated with thapsigargin and PMA. inhibition, % at 10 µM. 360,000 compounds, 0.66% hits;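 active = inhibition above about 55%, limit read from the data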
ABCB6 inh CP1 = inhibitors of human ABC transporter ABCB6; AID 602430; 700 tested, under 10 active; shares compounds with ABCB6 inh MLPCN; K562-ABCB6 porphyrin accumulation, flow cytometry, 1 h; stronger effect = lower value; ratio response (% of DMSO), % at 10 µM;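 active = repeat-averaged ratio response below 75% of DMSO, the collection mean minus 3 SD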;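 also: median porphyrin fluorescence at 575 nm with 488 nm excitation from mitochondria; lower ratio means less porphyrin signal so ABCB6 inhibition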
Active calls of the source: *; . = no result given.

SMILES	CaV13 FRET inh	VLA-4 inh	ABCB6 inh MLPCN	Exocytosis inh	ABCB6 inh CP1
Cc1cccc(-c2nnc(SCC(=O)Nc3nc4c(s3)CCCC4)n2C)c1	-2	10	89	0	.
CC(C)c1ccc(CC(=O)N2CCC2(C)C(=O)NS(=O)(=O)c2ccc(F)cc2F)cc1 (stereo not given)	-6	.	99	-1	97
COc1cc(CC(=O)Nc2nc(-c3ccccc3)c(C(C)=O)s2)cc(OC)c1OC	-7	2	97	0	.
Fc1ccc2[nH]c3c(Cl)ncnc3c2c1	-4	-1	91	0	.
CNC(=O)c1c[nH]n2c(=O)c(Cc3ccccc3F)c(C)nc12	-5	-1	107	-4	116
O=C(O)c1c2c(nc3ccccc13)/C(=C/c1cccc([N+](=O)[O-])c1)CCC2	-3	-5	111	0	.
N#Cc1ccsc1NC(=O)COC(=O)c1ccc(NC(N)=O)cc1	-1	-2	74*	0	98
CC(CNC(=O)c1ccc(C#N)cc1)NC(=O)c1ccc(C#N)cc1 (stereo not given)	-20	6	73*	5	101
CCCN1CCN(CCCNC(=O)c2cc3c(s2)-c2ccccc2OC3)CC1	0	8	100	4	.
COc1ccc(NC(=O)CN2CCC(NC(=O)C3CCCCC3)CC2)cc1	-8	0	68*	4	98
COc1ccc(C(=O)NCCCNc2nc3cc(C)cc(C)c3cc2C#N)cc1	-10	.	98	-2	.
CCOc1ccc(NC(=O)c2sc3nc4n(c(=O)c3c2C)CCC4)cc1	-2	-88	94	-4	102
CCOc1ccc(NS(=O)(=O)c2ccc(C(=O)N(CC)CC(=O)NCc3cccs3)cc2)cc1	.	11	95	-5	.
CCOC(=O)c1ccc(S(=O)(=O)N2CC(=O)Nc3ccccc32)cc1	-4	-23	68*	0	106
COc1cccc2c1C1COC3C4CC(C(=O)O)C(C(C2)N13)N4C (stereo not given)	-7	.	97	3	.
Cc1ccc(NC(=O)c2sccc2SCc2cccc(C(F)(F)F)c2)cc1	-4	10	89	27	.
Cc1cnc(CN2CCc3c([nH]c4ccccc34)C2CC(C)C)[nH]1 (stereo not given)	-3	-13	106	11	.
O=C(NC1CCN(c2ncccn2)CC1)c1c(F)cccc1F	-7	13	94	-2	.
COc1cccc(CNCCO)c1OCc1ccc(Cl)cc1	-4	5	74*	-1	97
COc1cc(C(=O)N(Cc2ccccc2)c2cccc(C)c2)ccc1OC(F)F	1	14	100	16	.
NC(=S)N/N=C/c1ccc(-c2ccc(Cl)c(Cl)c2)o1	.	-2	141	27	.
Cc1c(CCOC(=O)C23CC4CC(CC(C)(C4)C2)C3)sc[n+]1CC(=O)c1ccccc1	-5	13	94	26	.
CC(=O)Nc1sc(N/N=C/c2ccc(O)cc2)nc1-c1ccc(C)cc1	-6	-6	98	4	.
Cc1cccn2c(=O)c(/C=C(\C#N)C(=O)NC3CCS(=O)(=O)C3)c(Oc3ccccc3Cl)nc12 (stereo not given)	-3	4	107	-2	.
O=C(NC1CCCC1)c1ccc(COCC(F)(F)C(F)F)o1	-8	2	73*	-1	99
SMILES	CaV13 FRET inh	VLA-4 inh	ABCB6 inh MLPCN	Exocytosis inh	ABCB6 inh CP1
COc1ccc(CC(N)c2csc(NC(=O)c3ccccc3)n2)cc1 (stereo not given)	-11	.	71*	-2	103
O=c1c2c(nc(NCCO)n1CC1CCCCC1)-c1ccccc1CC21CCCC1	-4	12	61*	-1	100
COc1ccc2nc(SCC(=O)Nc3c(C)cccc3C)[nH]c2c1	-5	8	74*	0	98
CCCC(C(=O)NC1CCCC1)N(Cc1ccccc1)C(=O)c1snc(C(N)=O)c1N (stereo not given)	-7	1	67*	7	103
COC(C/C=C/[C@@H](O)[C@H](C)OCc1ccccc1)OC	-6	.	99	7	.
CC(=O)c1cccc(NC(=O)C(C)OC(=O)CCCN=C2NS(=O)(=O)c3ccccc32)c1 (stereo not given)	-4	4	100	-1	.
CCN(CC)S(=O)(=O)c1cccc(NC(=O)c2cc(-c3cccs3)nn2-c2ccccc2)c1	-3	-11	94	-7	.
COC(=O)c1ccc(CNC(=O)COc2ccccc2Br)o1	.	8	32*	0	97
Cn1nc(C(F)(F)F)c(-c2cccc(C(F)(F)F)c2)c1NC(=O)Nc1ccc(F)cc1	-2	16	11*	3	96
O=C(Cc1cccs1)N1CCC(c2nc3c(nnn3Cc3ccccc3Cl)c(=O)[nH]2)CC1	-3	2	64*	-5	100
Cc1ccc(C(=O)OCC(=O)NCc2ccccc2)cc1S(=O)(=O)N1CCCCC1	-5	7	96	0	.
COc1cccc(/C(C)=N/NC(=O)Cc2c(C)[nH][nH]c2=O)c1	-19	-7	99	-1	.
N#Cc1cccc(NC(=O)N2CCC(c3nc4c(nnn4Cc4cccc(Cl)c4)c(=O)[nH]3)CC2)c1	-4	-1	90	3	98
N#Cc1ccc(S(=O)(=O)NCC2CCN(C(=O)C(=O)c3cc4ccccc4o3)CC2)cc1	-9	.	.	.	.
O=C(C1CCCCC1)N1CCC(c2nc3c(nnn3Cc3ccccc3Cl)c(=O)[nH]2)CC1	4	.	100	-3	.
CCN1CCN(c2ccc(S(=O)(=O)N3CCCCC3)cc2NC(=O)/C=C/c2ccc(OC)c(OC)c2)CC1	-4	-2	99	17	.
Cc1cc(C)cc(NC(=O)c2cc3c(=O)n4ccccc4nc3s2)c1	-3	-9	91	-4	97
COc1cccc2nc3c(C(=O)NCCN(C)C)cccc3cc12	-28	.	101	16	.
Nc1c(C(=O)Nc2ccccc2)sc2nc(N3CCOCC3)c3c(c12)CCCC3	-9	.	93	0	.
O=C(N[C@@H](Cc1cccnc1)C(=O)N1CCC[C@H]1C(=O)NCc1ccccc1)c1ccccc1	-3	.	.	.	.
Cc1ccc(-c2csc3ncnc(N4CCN(S(=O)(=O)c5cccs5)CC4)c23)cc1	.	15	74*	0	97
Cc1ccc(S(=O)(=O)Nc2ccc(N3CCOCC3)cc2)cc1C	-5	2	98	-2	.
CCOC(=O)n1cc(C(=O)c2ccccc2O)cn1	-2	28	88	13	.
CCCCc1c(-c2ccccc2)ncn1CCc1ccccc1OC	-9	.	122	17	.
C[C@H](O)[C@@H]1C(=O)N2CCc3c([nH]c4c(-c5ccccc5)cccc34)[C@@H]2C[C@@H]1N(C)C(=S)NCCc1ccccc1	-4	.	.	.	.
COc1ccc(C(=O)NCC(=O)OCc2csc(-c3ccccc3)n2)cc1	-5	25	96	-10	.
CCOC(=O)c1sc2nc(C)cc(-c3ccccc3)c2c1N	-7	-20	71*	2	100
Cc1cccc2c(C(=O)O)c3cccc(C)c3nc12	-4	-2	98	4	.

High-throughput results (PubChem)
